# Compounds with a hit are over-represented: about 5% of the library has one in this group of screens.
# SENP7 inh = inhibitors of human SENP7 protease; inhibition, % at 5 µM; hit rate 1.5% among 330,000; recombinant SENP7, Z-RLRGG-aminoluciferin luminescence, 40 min; Q9BQF6;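 active = inhibition above about 50% at the single test dose, limit read from the data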;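 note: plate controls were DMSO with enzyme for no effect and no enzyme buffer wells for full effect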
# Target sequence (Q9BQF6 706-1050 limits assumed): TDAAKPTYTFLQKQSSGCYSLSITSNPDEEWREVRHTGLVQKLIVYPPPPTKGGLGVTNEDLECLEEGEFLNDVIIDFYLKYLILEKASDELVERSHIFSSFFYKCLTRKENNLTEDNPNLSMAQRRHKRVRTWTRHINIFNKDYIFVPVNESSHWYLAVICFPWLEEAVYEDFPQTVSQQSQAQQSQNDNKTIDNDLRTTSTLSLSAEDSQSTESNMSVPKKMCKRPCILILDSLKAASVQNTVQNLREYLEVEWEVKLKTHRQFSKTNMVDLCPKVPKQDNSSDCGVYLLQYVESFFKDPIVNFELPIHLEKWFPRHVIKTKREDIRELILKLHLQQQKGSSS
# EBI2 block = blocks human EBI2 receptor beta-arrestin signaling; inhibition, % at 5 µM; P32249; EBI2 beta-arrestin recruitment, luminescence, 7a,25-OHC stimulated; hit rate 0.81% among 360,000; in the data active = inhibition above about 38%;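 note: enzyme fragment complementation signal reports receptor beta-arrestin coupling in cells; 0% = agonist plus DMSO wells and 100% = wells without agonist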
# SENP8 block-1 = blocks human SENP8 cleavage of Nedd8 substrate; Q96LD8; recombinant SENP8, Nedd8 substrate fluorescence; inhibition, % at 20 µM; hit rate 0.64% among 360,000; in the data active = inhibition mostly above about 40%, no sharp cut-off; inactive = mostly below about 27%
# Target sequence (Q96LD8 whole entry, looked up): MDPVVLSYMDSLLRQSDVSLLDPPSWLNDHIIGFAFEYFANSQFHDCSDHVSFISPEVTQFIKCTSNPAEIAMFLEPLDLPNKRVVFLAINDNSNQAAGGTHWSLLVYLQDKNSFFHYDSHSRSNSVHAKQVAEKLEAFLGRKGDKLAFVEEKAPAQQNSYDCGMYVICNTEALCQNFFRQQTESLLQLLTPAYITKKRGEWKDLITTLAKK
# AHR activator = activators of human aryl hydrocarbon receptor; AHR-responsive luciferase reporter cells, luminescence; hit rate 2.5% among 320,000; activation, % at 5 µM; in the data active = activation above about 47%;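 note: 0% = vehicle wells and 100% = reference agonist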
# SENP8 block-2 = blocks the human protease SENP8 | Q96LD8 | purified SENP8, Z-RLRGG-aminoluciferin cleavage, luminescence | inhibition, % at 10 µM | hit rate 1.2% among 330,000 | AID 2540; in the data active = inhibition above about 50%
# SENP6 inh = blocks the human protease SENP6 | Q9GZR1 | Recombinant SENP6 catalytic domain, aminoluciferin luminescence | inhibition, % at 10 µM | hit rate 1.8% among 330,000 | AID 2599;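 active = inhibition above about 50% at the single tested dose, limit read from the data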;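 note: plate controls were DMSO wells with enzyme for no effect and DMSO wells lacking enzyme for full effect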
# SENP8 conf = SENP8 (human) inhibition, single concentration confirmation; shares compounds with SENP8 block-1; purified SENP8, Nedd8-AMC/pro-Nedd8 cleavage fluorescence, 30 min; inhibition, % at 25 µM; hit rate 15% among 1,400; in the data active = inhibition mostly above about 39%, no sharp cut-off; inactive = mostly below about 34%
# The depositor's hits bear a star; x = no result shown.
SMILES,SENP7 inh,EBI2 block,SENP8 block-1,AHR activator,SENP8 block-2,SENP6 inh,SENP8 conf
CCOC(=O)COc1ccc(/C=C2/SC(=Nc3ccccc3)N(Cc3cccnc3)C2=O)cc1OC,8.4,29.3,43.0*,-0.8,-1.4,-2.3,19.1
COc1ccccc1OCCNC(=O)c1cc(F)c(F)cc1Cl,-1.6,-6.8,41.1*,10.7,-2.5,6.0,13.7
Cc1ccc(N/C=C2/Sc3ccccc3NC2=O)cc1,-37.3,-13.1,10.2,28.7,-24.4,-31.5,x
COc1ccc(CCn2nnnc2C(CC(C)C)N2CCN(c3ncccn3)CC2)cc1OC (stereo unspecified),1.0,-1.1,42.8*,0.6,3.7,2.2,8.4
COc1ccc(Nc2nc(NN)nc(C)c2[N+](=O)[O-])cc1,6.1,4.2,60.1*,16.8,1.1,-4.9,14.3
COc1ccc(C(=O)COc2ccc(C)cc2NC(C)=O)cc1,-7.3,3.5,41.2*,-3.2,-2.1,-1.5,8.2
O=C(c1cc(-c2ccccc2Cl)on1)N1CCN(C(=O)c2ccco2)CC1,4.1,0.9,42.6*,2.5,1.6,-12.5,18.3
C(=N\NC(=Nc1ccccc1)c1ccccn1)/c1ccccn1,-0.4,-2.2,39.8*,16.1,3.8,-0.2,3.1
Nc1ccc(OCc2ccccc2)cc1,-0.3,3.1,0.9,0.2,3.5,23.8,x
Clc1nssc1=Nc1ccc(Br)cc1,x,24.7,43.6*,x,x,x,12.0
COc1ccc(Nc2nc(-c3ccc(OC)cc3)cs2)cc1,9.8,12.6,10.1,-3.2,9.8,-0.1,x
COc1ccc(OS(=O)(=O)c2c(C)noc2C)cc1,4.3,-0.3,48.1*,-5.0,-0.9,-4.5,16.1
COCCN(C(=O)COC(=O)c1cc2ccccc2cc1O)c1c(N)n(Cc2ccccc2)c(=O)[nH]c1=O,-6.0,-9.0,-118.5,-0.6,6.4,-6.8,x
O=C1CCC[C@H]2c3[nH]c4ccccc4c3CCN12,6.6,3.0,67.8*,16.3,2.8,-10.1,5.6
CC1=NN(c2cccc(Cl)c2)C(=O)C1,19.9,2.1,63.9*,4.3,7.3,-4.8,54.8*
CCOc1ccccc1N1CCN(CC(=O)Nc2nccs2)CC1,x,-0.4,1.9,x,x,x,x
CN(C)/C=N/N(C)c1ncccc1[N+](=O)[O-],3.8,-31.3,20.8,1.8,1.8,0.0,x
CC(=O)N/N=C(\C)C1COc2ccccc2O1 (stereo unspecified),4.8,3.8,40.8*,0.4,5.1,-2.6,5.9
CCCCC1C(=O)N(c2ccccc2)N(c2ccccc2)C1=O,0.9,-2.3,0.8,0.6,4.7,7.0,x
COC(=O)CCCC1=CC2=CC(=O)C(C)(OC(=O)c3cccs3)C(=O)C2=CN1CCCCO (stereo unspecified),2.2,-27.8,52.8*,1.0,6.7,14.8,55.5*
COC(=O)c1cc(C(=O)N2CCN(C(=O)c3ccco3)CC2)cc([N+](=O)[O-])c1,-3.5,-1.5,-0.8,-0.1,-3.9,-4.8,x
CNC(=O)N(c1ccccc1)c1ccccc1,-6.8,-7.3,43.1*,0.7,-14.5,-18.3,12.2
O=C(Nc1cc(-c2ccccc2)[nH]n1)c1ccc(Cl)cc1,67.2*,4.6,40.2*,0.9,47.5,68.7*,1.6
Nc1ccc(Cc2ccc(N)c(O)c2)cc1O,x,-5.7,47.6*,x,x,x,12.4
CSc1ncccc1C(=O)Nc1ccc2c(c1)OCCO2,-14.1,11.6,15.0,6.8,-14.4,-26.5,x
SMILES,SENP7 inh,EBI2 block,SENP8 block-1,AHR activator,SENP8 block-2,SENP6 inh,SENP8 conf
CO/N=C(/c1nonc1N)N1CCN(c2ccc([N+](=O)[O-])cc2)CC1,5.4,-7.4,41.0*,-2.2,1.9,-2.6,-0.1
O=C(CN1CCN(C(=O)c2cccc(-n3cnnn3)c2)CC1)Nc1ccccc1Cl,9.1,-9.2,-2.0,0.2,3.4,-14.8,x
COc1ccc(C2c3[nH]c4ccccc4c3C[C@H]3C(=O)N(c4ccccc4C(=O)N4CCC[C@H]4C(=O)O)C(=O)N23)cc1 (stereo partly specified),-1.7,-1.4,42.1*,8.8,3.5,-1.6,1.6
CCOC(=O)c1c(-c2cccc([N+](=O)[O-])c2)csc1NC(=O)CCCOc1ccccc1OC,x,2.8,45.3*,x,x,x,26.0
COc1cc(OC)cc(C(=O)Nc2ccc(Cn3ccnc3)cc2)c1,2.4,-1.6,20.0,35.6,-7.1,1.4,x
Cc1ccc(C(=O)c2coc3cc([N+](=O)[O-])c(O)c([N+](=O)[O-])c23)cc1,1.4,-1.2,46.8*,9.7,-11.9,8.7,22.9
COc1ccccc1CCC(=O)Nc1ccc2c(c1)CN(Cc1ccc(CO)o1)CC2,-0.2,-14.8,-28.8,10.1,3.5,0.7,x
COc1ccc(Cl)cc1C(=O)N1CCN(c2ccccn2)CC1,0.6,2.8,-52.0,1.6,3.5,-10.5,x
COC(=O)C(CC(C)C)NC(=O)c1ccc([N+](=O)[O-])cc1 (stereo unspecified),2.0,-4.3,42.6*,-1.6,1.8,-7.7,19.2
CN(C)c1ccc(/C=N/Nc2nncc3ccccc23)cc1,x,1.0,17.6,18.4,x,x,x
O=C(N/N=C/c1ccncc1)c1ccc(COc2cccc3cccnc23)cc1,-8.1,0.6,-22.1,9.1,-11.3,9.4,x
OCCCCc1nccc2c1[nH]c1ccccc12,3.2,1.5,-303.8,4.5,7.9,-0.5,x
CN(C#N)c1nc(Cl)nc(Nc2cccc(Cl)c2)n1,6.9,-7.1,8.5,33.0,0.7,3.8,x
Cc1ccc(C(=O)c2ccc([N+](=O)[O-])cc2)cc1,10.1,-6.3,5.9,-8.5,-12.9,-12.2,x
COc1ccc(O)cc1,-1.8,0.6,48.0*,3.1,6.8,-1.3,6.3
COC(=O)CCCC1=CC2=CC(=O)C(C)(OC(=O)c3cccs3)C(=O)C2=CN1CCN1CCOCC1 (stereo unspecified),6.5,-8.4,50.9*,2.2,7.1,18.7,55.4*
CC(C)C1NCCc2c1sc1ccccc21 (stereo unspecified),0.4,-11.8,42.7*,0.4,-1.7,3.6,-8.4
Nc1nonc1OCCN1CCN(c2ccc([N+](=O)[O-])c3cccnc23)CC1,-7.4,10.4,47.4*,3.0,-1.9,1.4,24.8
COCCCN1C(=O)C(CC(=O)NC2CCCC2)CC(C(=O)N(C(C)C)C(C)C)=C1C (stereo unspecified),x,-7.8,11.7,x,x,x,x
O=C(Nc1nc(-c2ccc(Cl)cc2)cs1)C1=COCCO1,7.5,2.0,-13.1,24.0,-15.6,7.6,x
